Experimental data published in PubChem BioAssay AID743395 (Broad Institute, 2014).
Among all 1,200 compounds or so, about 480 (40%) were called active. No rule for the calls is given here. The set was probably picked from earlier hits. A selection follows. Measured potencies and affinities stand elsewhere.

test: viability loss in human hepatoma cells – cell-based, CellTiter-Glo luminescence, cherry-pick, set 2, cytotoxicity control, dose response (AID 743395); conditions: HepG2 viability, CellTiter-Glo ATP luminescence, 72 h; series mostly up to 26 µM; activity change, negative = cytotoxicity: at the top concentration;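 also: 0% = neutral control wells and -100% = positive control wells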

Row | SMILES | activity change, negative = cytotoxicity
1 | COc1ccc(CCC(=O)N2CCN(S(=O)(=O)c3ccc(OC(F)(F)F)cc3)CC2)cc1 | -3.96% (inactive)
2 | CCS(=O)(=O)N1CC(=O)N2[C@H](C1)[C@@H](c1ccc(C#CCC(C)C)cc1)[C@@H]2CO | 5.82% (inactive)
3 | CCS(=O)(=O)N1CC(=O)N2[C@H](CO)[C@@H](c3ccc(C#CCC(C)C)cc3)[C@@H]2C1 | -5.68% (inactive)
4 | CS(=O)(=O)N1CC(=O)N2[C@H](C1)[C@H](c1ccc(C#Cc3ccc(F)cc3)cc1)[C@@H]2CO | 9.48% (inactive)
5 | COc1ccccc1N1CCN(/N=C/C=C\c2ccccc2[N+](=O)[O-])CC1 | -6.14% (inactive)
6 | COc1cc(SC)ccc1C(=O)N1CCN(c2ccccc2OC)CC1 | -19.4% (inactive)
7 | Cc1ccc(C(=O)NCC(=O)OCC(=O)NC(C)c2ccccc2)s1 (configuration not stated) | 1.29% (inactive)
8 | C[C@@H]1CN([C@@H](C)CO)C(=O)Cc2cc(N(C)C)ccc2O[C@@H]1CN(C)Cc1ccccc1 | 11% (inactive)
9 | C[C@@H]1CN([C@@H](C)CO)C(=O)Cc2cc(NC(=O)Nc3ccc(C(F)(F)F)cc3)ccc2O[C@H]1CN(C)C(=O)Nc1ccccc1 | 1.88% (inactive)
10 | C[C@H]1CCCCO[C@H](CN(C)C(=O)Cc2ccccc2)[C@@H](C)CN([C@@H](C)CO)C(=O)c2cc(N(C)C)ccc2O1 | 17.5% (inactive)
11 | C[C@H](CO)N1C[C@H](C)[C@H](CN(C)Cc2ccc(Cl)c(Cl)c2)Oc2ccc(NC(=O)C3CCCCC3)cc2CC1=O | -6.82% (inactive)
12 | C[C@@H]1CN([C@H](C)CO)C(=O)c2cc(NC(=O)Cc3cn(C)c4ccccc34)ccc2O[C@@H]1CN(C)Cc1ccc(Cl)c(Cl)c1 | -4.98% [at 23.5 µM] (inactive)
13 | C[C@@H]1CN([C@@H](C)CO)C(=O)c2cc(NC(=O)Nc3cccc4ccccc34)ccc2O[C@@H](C)CCCCO[C@@H]1CN(C)Cc1ccc2c(c1)OCO2 | -26.5% (inactive)
14 | C[C@@H]1CN([C@@H](C)CO)C(=O)c2cccc(NC(=O)Nc3ccc4c(c3)OCO4)c2O[C@H]1CN(C)S(=O)(=O)c1ccccc1 | -9.43% (inactive)
15 | CCNC(=O)C1CCCN(C(=O)c2cc(F)ccc2C)CC1 (configuration not stated) | -0.235% (inactive)
16 | CCNC(=O)C1(C)CCN(C(=O)c2cc(F)ccc2C)C1 (configuration not stated) | -6.93% (inactive)
17 | Cc1cccc(CC(=O)Nc2cccnc2)c1 | -1.85% (inactive)
18 | CN1c2ccc(-c3ccc(C#N)cc3)cc2[C@H]2[C@H](CCN2S(=O)(=O)c2cccc(F)c2)[C@H]1CO | -16.1% (inactive)
19 | CN1c2ccc(-c3ccc(C#N)cc3)cc2[C@H]2[C@H](CCN2S(=O)(=O)c2cccc(F)c2)[C@@H]1CO | -0.956% (inactive)
20 | O=C(O)C1=C[C@@H](O)[C@@H](O)[C@H](O)C1 | -13.4% (inactive)
21 | CCOCCOC(=O)COC(=O)c1ccccc1NC(=O)c1ccccc1 | -0.163% (inactive)
22 | COc1ccc(C(=O)c2cc(OC)c(OC)c(OC)c2)cc1OC | 7.79% (inactive)

Row | SMILES | activity change, negative = cytotoxicity
23 | COc1ccc(C(=O)Nc2ccccc2C(=O)Nc2ccccc2)cc1 | -24.1% (inactive)
24 | Cc1nc(NCc2cccnc2)c2c3c(sc2n1)CCCC3 | -5.3% (inactive)
25 | COc1ccc(-c2cc(=O)c3c(O)cc(O)cc3o2)cc1 | -9.33% (inactive)
26 | Cn1cccc1/C=C1\SC(=Nc2ccc(O)cc2)NC1=O | -16.7% (inactive)
27 | O=C1NC(=Nc2cccnc2)S/C1=C/c1ccc(F)cc1 | -14.8% (inactive)
28 | C=CC[C@@H](CC(=O)N(CCO)Cc1ccccc1)C(=O)N[C@H](COC(=O)[C@H](CC=C)CC(=O)OC(C)(C)C)Cc1c[nH]c2ccccc12 | -12.6% (inactive)
29 | CCCC#Cc1ccc([C@H]2[C@H](CO)N3C(=O)CN(C(=O)Nc4cc(F)ccc4F)C[C@@H]23)cc1 | -5.13% (inactive)
30 | CCCNC(=O)N1[C@H](C#N)[C@H](c2ccc(C#Cc3ccc(F)cc3)cc2)[C@@H]1CO | -23.9% (inactive)
31 | CC(C)CC#Cc1ccc([C@H]2[C@H](CO)N3C(=O)CN(C(=O)Nc4cc(F)ccc4F)C[C@@H]23)cc1 | -9.28% (inactive)
32 | O=C(Nc1cc(F)ccc1F)N1CC(=O)N2[C@@H](CO)[C@H](c3ccc(C#CC4CCCCC4)cc3)[C@@H]2C1 | -6.48% (inactive)
33 | Cc1ccc(-c2cccc(CN3CCN(C(C)C)C(CCO)C3)c2)o1 (configuration not stated) | -17.7% (inactive)
34 | COc1cc(-c2noc(C)c2C#Cc2ccccn2)cc(OC)c1OC | -16.2% (inactive)
35 | COc1cc(-c2noc(C)c2C#Cc2ccsc2)cc(OC)c1OC | -17.5% (inactive)
36 | CCOc1ccc(-c2cc(C(=O)N/N=C/c3ccc(O)cc3)c3ccccc3n2)cc1 | -21.9% (inactive)
37 | CCN1CCCC(OC(=O)c2cc(-c3ccccc3Cl)nc3ccccc23)C1 (configuration not stated) | -10.8% (inactive)
38 | O=C(CCC(=O)N1CCOc2ccc(Cl)cc21)N1CCN(c2ccccn2)CC1 | 2.93% (inactive)
39 | COC(=O)Cc1c(O)ccn(Cc2ccc(Cl)c(Cl)c2)c1=O | -16.8% (inactive)
40 | CN1C(=O)c2cc(NC(=O)c3ccc(Cl)cc3)ccc2OC[C@@H]2O[C@H](CC(=O)NCc3cccc(F)c3)CC[C@H]21 | 18.6% (inactive)
41 | CCN(CC(=O)Nc1ccc(NC(C)=O)cc1)C(=O)c1ccc(N2CCC(C)CC2)c([N+](=O)[O-])c1 | -18.6% (inactive)
42 | Cc1c(CCC(=O)O)c(=O)oc2c(C)c(OCc3ccccc3Cl)ccc12 | 5.78% (inactive)
43 | COc1ccc(C(C)=O)cc1CS(=O)(=O)CC(=O)NCCc1c[nH]c2ccccc12 | -4.03% (inactive)
44 | O=C(CN(Cc1ccco1)Cc1ccco1)Nc1cc(S(=O)(=O)N2CCCCC2)ccc1Cl | 13.7% (inactive)

Row | SMILES | activity change, negative = cytotoxicity
45 | Cc1c(OCC(=O)NCCN2CCOCC2)ccc2c3c(c(=O)oc12)CCC3 | -6.09% (inactive)
46 | Oc1cc2c(cc1O)C(c1ccccc1)CNCC2 (configuration not stated) | 0.38% (inactive)
47 | COc1ccc(OC)c(C2CC(c3ccccc3)=NN2C(=S)Nc2ccccc2)c1 (configuration not stated) | -20.7% (inactive)
48 | CCOc1ccc(N(CC)C(=O)COc2cc(=O)n(C)c3ccccc23)cc1 | 11.3% (inactive)
49 | CCOC(=O)c1c(C)[nH]c(C)c1C(=O)COC(=O)c1ccc([N+](=O)[O-])s1 | -18.1% (inactive)
50 | C/C=C/c1ccc([C@H]2[C@@H](CO)N(C(=O)COC)[C@@H]2CNC(=O)CC)cc1 | -0.817% [at 23.5 µM] (inactive)
51 | Cc1cc(/C=N/NC(N)=S)c(O)c(/C=N/NC(N)=S)c1 | -18% (inactive)
52 | Cc1cc2c(cc1C)C(c1ccccc1OC(C)C)CC(=O)N2 (configuration not stated) | -16.4% (inactive)
53 | O=C(Nc1ccccc1)c1nc[nH]c1C(=O)Nc1ccccc1F | -20.8% (inactive)
54 | CN(CC(=O)Nc1cccc(S(=O)(=O)N2CCCC2)c1)CC(=O)Nc1ccc(F)c(F)c1F | -10.9% (inactive)
55 | COc1cccc(-c2cccc(-c3nc(C(=O)NCC(F)(F)F)cc4c3[C@H](CCO)N([S@@](=O)C(C)(C)C)C4)c2)c1 | -28.3% (inactive)
56 | N#Cc1nc(NCC(F)F)nc(Nc2cc(F)cc(F)c2)n1 | -8.63% (inactive)
57 | COCCCNc1nnc(Cc2ccc(Cl)cc2)c(=O)[nH]1 | -22% (inactive)
58 | N#CCC(=O)N/N=C/c1cn(Cc2cccc3ccccc23)c2ccccc12 | 5.87% (inactive)
59 | O=C(CN1CCN(S(=O)(=O)c2ccccc2)CC1)Nc1ccccc1Cl | -11.1% (inactive)
60 | COc1ccc2oc(C(=O)N3CCN(C(=O)c4ccco4)CC3)c(C)c2c1 | -4.08% (inactive)
61 | COc1ccc(NC(=O)c2ccc(NC(=O)c3nc4nccc(C)n4n3)cc2)cc1 | -15.4% (inactive)
62 | CCCc1nc2ccccc2c(C(=O)OCC(=O)NCc2ccc3c(c2)OCO3)c1CC | -28.8% (inactive)
63 | COc1ccc(CC(=O)Nc2nccs2)cc1S(=O)(=O)N1CCOCC1 | -8.61% (inactive)
64 | Cc1ccc(S(=O)(=O)N2CCOCC2)cc1NC(=O)COC(=O)c1ccc(Cl)nc1 | 4.96% (inactive)
65 | COc1ccc(S(=O)(=O)Nc2ccc3c(c2)C(=O)N([C@H](C)CO)C[C@@H](C)[C@@H](CN(C)Cc2ccc(C(F)(F)F)cc2)O3)cc1 | -4.66% (inactive)
66 | Cc1ccc(S(=O)(=O)Nc2ccc3c(c2)C(=O)N([C@@H](C)CO)C[C@H](C)[C@H](CN(C)S(=O)(=O)c2ccc(C)cc2)OCCCC[C@@H](C)O3)cc1 | -3.79% [at 23.5 µM] (inactive)

Row | SMILES | activity change, negative = cytotoxicity
67 | C[C@H](CO)N1C[C@H](C)[C@H](CN(C)C(=O)NC2CCCCC2)Oc2ncc(-c3cc4ccccc4o3)cc2C1=O | -3.27% (inactive)
68 | C[C@@H]1CN([C@H](C)CO)C(=O)c2cc(NC(=O)Cc3ccccc3)ccc2O[C@@H]1CN(C)S(C)(=O)=O | 6.51% [at 23.5 µM] (inactive)
69 | Cc1ccc(S(=O)(=O)N(C)C[C@@H]2OCCCC[C@@H](C)Oc3ccc(NS(=O)(=O)c4ccc(Cl)cc4)cc3C(=O)N([C@@H](C)CO)C[C@@H]2C)cc1 | -3.66% (inactive)
70 | COc1ccc(S(=O)(=O)Nc2ccc3c(c2)C(=O)N([C@@H](C)CO)C[C@@H](C)[C@H](CN(C)Cc2ccc(Oc4ccccc4)cc2)O3)cc1 | 14% (inactive)
71 | CCCNC(=O)N1[C@H](CO)[C@@H](c2ccc(C3=CCCC3)cc2)[C@@H]1CN(C)C(C)=O | 7.91% (inactive)
72 | N#C[C@@H]1[C@H](c2ccc(-c3cccc(F)c3)cc2)[C@H](CO)N1C(=O)NC1CCCC1 | -16.6% (inactive)
73 | CCOc1ccccc1N1CCN(C(=O)c2cc3ccccc3cc2OC)CC1 | -16.5% (inactive)
74 | Cc1nn(C)c(C)c1/C=C/C(=O)O | -1.57% (inactive)
75 | COc1cc(/C=C/C(=O)O)cc(S(=O)(=O)Nc2ccc3cn[nH]c3c2)c1OC | 1.05% (inactive)
76 | COc1ccc(C)cc1NC(=O)CNC(c1ccccc1)c1ccc(C)cc1 (configuration not stated) | 8.87% (inactive)
77 | O=C(CSC1=NNC(c2ccccn2)S1)Nc1ccccc1 (configuration not stated) | -4.35% (inactive)
78 | CN(C)S(=O)(=O)c1ccc2c(c1)/C(=C/c1cc3c([nH]1)CCCC3)C(=O)N2 | -13% (inactive)
79 | COC(=O)Cn1c(=NC(=O)c2cc(-c3cccs3)nc3ccccc23)sc2cc(S(N)(=O)=O)ccc21 | -5.09% (inactive)
80 | CN(c1ccc(O)cc1)c1nc(-c2cccs2)cs1 | -12.2% (inactive)
81 | C=CCN=c1scc(C)n1/N=C/c1ccc(O)c(O)c1 | -26.3% (inactive)
82 | COCOc1cccc(CN2CCC(C)(Oc3cccc(C#N)c3)C2)c1 (configuration not stated) | -17.5% (inactive)
83 | O=C(NCc1cccs1)c1cc(-c2ccccc2)nn1CC1CC(c2cccc([N+](=O)[O-])c2)=NO1 (configuration not stated) | -7.8% (inactive)
84 | C=CCN1C(=O)/C(=C/C=C2/N(CC)c3ccc(S(=O)(=O)N(C)C)cc3N2CC)SC1=S | -19.1% (inactive)
85 | CCOc1ccc(Cl)cc1C1=CC(=O)C[C@H](c2ccc(OC)cc2)C1 | -6.55% (inactive)
86 | COc1ccc(C2CN=NC23CCc2ccccc2C3=O)cc1 (configuration not stated) | -5.59% (inactive)
87 | COc1ccc2c(c1)C(=O)CC(c1ccc3c(c1)OCCO3)O2 (configuration not stated) | -9.83% (inactive)
